# Bioassay records from PubChem.
# An excerpt weighted towards active compounds, which were near 2.3% of everything screened.
# SENP7 inh: inhibitors of human SENP7 protease. inhibition, % at 5 µM. Q9BQF6. hit rate 1.5% among 330,000. AID 434973. recombinant SENP7, Z-RLRGG-aminoluciferin luminescence, 40 min;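 active = inhibition above about 50% at the single test dose, limit read from the data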;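 note: plate controls were DMSO with enzyme for no effect and no enzyme buffer wells for full effect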
# Target sequence (Q9BQF6 706-1050 limits assumed): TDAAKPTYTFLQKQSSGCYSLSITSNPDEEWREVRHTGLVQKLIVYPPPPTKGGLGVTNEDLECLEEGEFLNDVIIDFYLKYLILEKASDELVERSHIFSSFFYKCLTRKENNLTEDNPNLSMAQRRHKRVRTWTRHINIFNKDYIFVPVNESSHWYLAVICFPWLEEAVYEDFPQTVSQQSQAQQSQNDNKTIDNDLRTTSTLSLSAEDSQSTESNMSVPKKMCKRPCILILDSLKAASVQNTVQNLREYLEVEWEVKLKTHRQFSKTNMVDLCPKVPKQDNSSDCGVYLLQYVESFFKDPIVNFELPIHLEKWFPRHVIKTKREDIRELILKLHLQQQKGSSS
# SENP8 block-1: inhibitors of human SENP8 protease | purified SENP8, Z-RLRGG-aminoluciferin cleavage, luminescence | hit rate 1.2% among 330,000 | Q96LD8 | inhibition, % at 10 µM; in the data active = inhibition above about 50%
# Target sequence (Q96LD8 whole entry, looked up): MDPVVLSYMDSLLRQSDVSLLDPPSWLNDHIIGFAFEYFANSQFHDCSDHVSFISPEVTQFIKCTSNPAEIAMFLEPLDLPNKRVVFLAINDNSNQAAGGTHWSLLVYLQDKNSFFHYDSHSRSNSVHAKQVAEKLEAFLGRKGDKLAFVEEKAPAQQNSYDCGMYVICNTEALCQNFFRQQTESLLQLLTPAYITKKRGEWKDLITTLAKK
# SENP8 block-2: blocks human SENP8 cleavage of Nedd8 substrate; Q96LD8; recombinant SENP8, Nedd8 substrate fluorescence; inhibition, % at 20 µM; hit rate 0.64% among 360,000; AID 602440; in the data active = inhibition mostly above about 40%, no sharp cut-off; inactive = mostly below about 27%
# LGR2 antag: inhibitors of bursicon-induced Drosophila LGR2 receptor cAMP signaling; inhibition, % at 9.99 µM; hit rate 0.35% among 380,000; HEK293 LGR2, CRE-luciferase, bursicon-stimulated, 4 h; AID 720647;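 active = drop in luminescence signal, shown as inhibition above about 50% in the replicate tests, limit read from the data, passing the limit was not always enough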;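 note: agonist challenge used bursicon conditioned medium at about half maximal strength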
# SENP6 block: inhibitors of human SENP6 protease; Q9GZR1; Recombinant SENP6 catalytic domain, aminoluciferin luminescence; inhibition, % at 10 µM; hit rate 1.8% among 330,000; AID 2599;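 active = inhibition above about 50% at the single tested dose, limit read from the data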;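 note: plate controls were DMSO wells with enzyme for no effect and DMSO wells lacking enzyme for full effect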
# HSP90 inh: inhibitors of HSP90 luciferase refolding in rabbit reticulocyte lysate; luciferase refolding luminescence, 3 h; inhibition, % at 5.6 µM; hit rate 0.91% among 290,000; AID 1789;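 active = inhibition above the screen-wide mean plus 3 SD, computed separately per campaign, cut at about 16% in these data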;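 note: 0% = DMSO wells and 100% = 60 µM geldanamycin wells; inhibitors lower the luminescence because luciferase stays unfolded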
# HSP90 confirm: HSP90 inhibition, confirmation assay. AID 1846. shares compounds with HSP90 inh. hit rate 64% among 2,300. inhibition, % at 5.9 µM. rabbit reticulocyte lysate, luciferase refolding luminescence, 3 h; in the data active = inhibition above about 18%;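 note: 0% = vehicle wells and 100% = reference inhibitor wells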
# FLuc counter: blocks native firefly luciferase in HSP90 counter-screen; AID 1847; inhibition, % at 5.9 µM; purified native firefly luciferase, luminescence; shares compounds with HSP90 inh; hit rate 48% among 2,300;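 active = inhibition above the mean inhibition of all tested sample wells plus 3 SD, cut at about 10% in these data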;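 note: 0% = DMSO with luciferase and 100% = wells lacking luciferase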
# The depositor's hits bear a star; i = inactive; . = not tested or not shown.
SMILES,SENP7 inh,SENP8 block-1,SENP8 block-2,LGR2 antag,SENP6 block,HSP90 inh,HSP90 confirm,FLuc counter
Cc1cccc(-c2ccc([C@H]3[C@@H](CO)N4CCCCN(CCC(F)(F)F)C[C@H]34)cc2)c1,.,.,.,10,.,.,.,.
Cc1ccc(-c2onc3ccc(C(=O)O)cc23)cc1,-4,12,12,-3,-5,72*,61*,57*
CN1N=C2c3ccccc3CCC2C1c1ccc(F)cc1 (stereo not drawn),12,35,-289,-73,29,6,.,.
COC(=O)CC1=C(C)C(=O)CC2C(C)(C)CCCC12C (stereo not drawn),-2,-6,3,-12,-12,19*,1,-7
O=C(NCCc1cccc(Cl)c1)c1ccc2c(c1)OCO2,27,4,-7,-14,15,20*,40*,29*
CCCc1cc(=O)oc2cc(OCc3ccc(C(=O)O)o3)ccc12,2,1,-174,-6,-4,23*,18*,-24
Cc1cc(C(=O)CSc2nnc(N)s2)c(C)n1Cc1cccs1,4,16,9,75*,47,28*,65*,59*
Cc1nnc(SCc2cnc(-c3ccc(C(C)C)cc3)s2)n1C,2,-2,22,.,1,38*,50*,41*
S=c1[nH]nc(-c2ccc(Cl)cc2)n1Cc1ccccc1,5,-6,-106,-9,4,46*,-6,-8
COc1ccc(C(=O)Nn2c(SCC(=O)c3ccc(Cl)cc3)nc3ccccc3c2=O)cc1,5,6,0,.,7,77*,53*,46*
O=C(O)c1ccc(NC(=S)NC(=O)c2cncc(Br)c2)cc1,7,6,26,.,2,51*,25*,-2
CCCNC(=O)C[C@H]1C[C@@H]2c3cc(NC(=O)Nc4ccccc4F)ccc3O[C@@H]2[C@H](CO)O1,.,.,.,8,.,.,.,.
CCc1nnc(N/N=C/c2c(F)cccc2Cl)n1N,-4,-8,17,7,-5,-1,.,.
c1ccc(-c2nnc(-c3ccccn3)nc2NC2CCCCC2)cc1,1,1,19,11,-3,22*,16*,-12
COc1ccccc1N1C(=O)c2cccnc2C1=O,4,-5,2,12,-4,-2,.,.
C=C[C@]1(C)C=C2C(=O)C[C@H]3C(C)(C)CCC[C@]3(C(=O)O)[C@@]2(O)CC1,.,.,14,-30,.,.,.,.
Cc1ccc(NC(=O)Nc2ccc3c(c2)C(=O)N(C)[C@@H]2CC[C@H](CC(=O)O)O[C@@H]2CO3)cc1,.,.,.,-11,.,.,.,.
CCCSc1nc2c(cnn2-c2ccccc2)c(=O)n1N,36,22,6,-34,31,4,.,.
COc1ccc2c3c([nH]c2c1)[C@@H](CO)N(C(=O)C1CCOCC1)CC31CCN(C)CC1,.,.,.,5,.,.,.,.
C/C(=N\Nc1cccc2cccnc12)c1ccc(N)cc1,7,-3,-6,-37,-4,2,.,.
Fc1ccc(F)c(C2=NNC(=Nc3ccccc3F)SC2)c1,12,4,-85,8,35,4,.,.
CCC(=O)N1[C@@H](CO)[C@@H](c2ccccc2)C12CN(C(=O)c1ccc3c(c1)OCO3)C2,.,.,.,-1,.,.,.,.
CCCC(=O)NC(c1ccccc1)c1ccc2cccnc2c1O (stereo not drawn),1,24,11,.,-9,20*,18*,-3
Cc1ccc(C2=C(O)c3ccccc3C(=O)C2=O)cc1,-2,-7,10,6,11,1,.,.
Cc1cc[n+](-c2[nH]c(=O)sc2/C=N/N=C(\[O-])c2ccncc2)cc1C,-19,-23,22,9,-4,1,.,.
SMILES,SENP7 inh,SENP8 block-1,SENP8 block-2,LGR2 antag,SENP6 block,HSP90 inh,HSP90 confirm,FLuc counter
Cc1ccc(N2C(=O)CC(N3CCN/C3=C3\CC/C(=C\c4ccccc4)C3=O)C2=O)cc1 (stereo not drawn),6,-2,20,10,-26,18*,6,-5
COc1ccc(S(=O)(=O)N2CCC(C(=O)N[C@H](C(=O)NCc3ccccc3)C(C)C)CC2)cc1,.,.,14,0,.,.,.,.
COc1ccc(-c2nnc(-c3cc4ccccc4oc3=O)o2)cc1,3,-8,-349,.,-7,-3,.,.
C[C@H]1CN([C@@H](C)CO)C(=O)c2cc(C#Cc3ccccc3F)cnc2O[C@@H]1CN(C)C,.,.,.,-8,.,.,.,.
Cc1ccccc1OCC(=O)N(CC(C)C)c1c(N)n(CC(C)C)c(=O)[nH]c1=O,-4,5,7,5,0,45*,-2,-2
CCSc1nnc(NC(=O)c2cccc(OCc3c(C)noc3C)c2)s1,-15,-11,-90,.,3,3,.,.
CN(C)CCCNC(=O)[C@H]1[C@H](CO)[C@H]2Cn3c(ccc(-c4ccncc4)c3=O)[C@@H]1N2C(=O)C1CC1,.,.,.,11,.,.,.,.
C[C@@H]1CN([C@@H](C)CO)C(=O)Cc2cc(NC(=O)Nc3ccc(C(F)(F)F)cc3)ccc2O[C@@H]1CN(C)S(C)(=O)=O,.,.,.,-18,.,.,.,.
O=C(N/N=C/c1ccc(N2CCOCC2)cc1)c1ccccn1,55*,27,-83,17,56*,26*,14,1
Oc1c(Br)cc(Cl)cc1C=Nc1ccc(N2CCOCC2)cc1,-7,4,-19,26,-12,9,.,.
C/C=C/c1cnc2c(c1)C(=O)N([C@@H](C)CO)C[C@H](C)[C@H](CN(C)Cc1cccc(C(=O)O)c1)O2,.,.,.,23,.,.,.,.
O=C(c1ccncc1)N1CC(=O)N2[C@H](CO)[C@H](c3ccc(-c4ccccc4F)cc3)[C@H]2C1,.,.,.,-12,.,.,.,.
O=C(CSc1nc2ccccc2c(=O)n1-c1cccc(C(F)(F)F)c1)NC1CC1,1,-10,16,.,32,1,.,.
CCOC(=O)c1c(N)n(-c2ccc(N)cc2)c2nc3ccccc3nc12,3,-5,-152,-22,16,0,.,.
Cc1nn(-c2ccccc2)c2sc(-c3n[nH]c(=S)o3)cc12,2,-1,-290,.,23,19*,-14,-12
COc1ccc(/C=C2\Cc3ccccc3C2=O)cc1OC,.,.,-310,-21,.,0,.,.
Cc1[nH]c2ccccc2c1/C=N/Nc1cccc(C(=O)O)c1,3,12,-54,-27,20,54*,54*,41*
Oc1cccc(N2Cc3ccccc3C2)c1,4,-8,10,.,17,-1,.,.
CCOc1ccc2c(c1)c(N=Nc1cccc(C(=O)O)c1)c(O)n2C,2,22,20,-78,35,27*,30*,6
CCCCCCCCc1nnc(NC(=O)c2ccco2)s1,-2,-1,8,-13,0,25*,-3,-6
O=C1C2C3C=CC(CC3)C2C(=O)N1/N=C/c1ccc(O)cc1 (stereo not drawn),2,-6,8,7,-22,-2,.,.
O=C(CSc1nnc2ccc(-c3ccncc3)nn12)c1cccs1,-6,-6,-11,-8,11,66*,-6,-12
